# RE007 growth inh – less growth of the S. pombe RE007 Vpr strain; S. pombe RE007 Vpr strain, BacTiter-Glo ATP luminescence, 24 h; AID 651644; 360,000 compounds, 0.21% hits; Potency, µM (doses to about 92.2 µM), for the others: at the top dose activity change, negative = less growth, actives largely listed as inhibitors; active = well fitted falling curve with a large enough effect; inconclusive = small, poorly fitted or top-dose-only effect; inactive = no such curve, though single readings can be large or run the other way; also: potency is read from the fitted curve at half-maximal effect; % is scaled to controls: 0 for no effect and ±100 for the full control effect; nearly all actives have a fitted effect of over 50% in size
#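 Fission yeast strain RE007, carrying one chromosomally integrated HIV-1 vpr copy, was seeded at OD 0.01 in PMG+AL medium with 23 nL pinned compound. After 24 h at 30 °C and 99% humidity, viability was read by BacTiter-Glo luminescence.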
# Giardia FBPA inh – Giardia lamblia aldolase inhibition | purified Giardia FBPA | 290,000 compounds, 0.71% hits | Potency, µM (doses to about 59.6 µM), without a hit: at the top dose activity, negative = inhibition, most hits filed as inhibitors; also: potency is read from the fitted curve at half-maximal effect; % is scaled to controls: 0 for no effect and ±100 for the full control effect; nearly all actives have a fitted effect of over 55% in size
#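 Giardia FBPA (40 nM reagent) was preincubated 10 min at RT with compound (up to 57.5 uM final), then substrate plus GAPDH/TPI/NAD/arsenate coupling system with diaphorase/resazurin was added; resorufin fluorescence (525/598 nm) was read after 20 min.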
# LmPK inhibitor – inhibitors of Leishmania mexicana pyruvate kinase. Q27686. purified LmPK, Kinase-Glo ATP luminescence, 1 h. Potency, µM (doses to about 57.5 µM), inactives show at the highest dose activity change, negative = inhibition, hits mostly inhibitors. 290,000 compounds, 0.37% hits; also: potency is read from the fitted curve at half-maximal effect; % is scaled to controls: 0 for no effect and ±100 for the full control effect
# Target sequence (Q27686 whole entry, looked up): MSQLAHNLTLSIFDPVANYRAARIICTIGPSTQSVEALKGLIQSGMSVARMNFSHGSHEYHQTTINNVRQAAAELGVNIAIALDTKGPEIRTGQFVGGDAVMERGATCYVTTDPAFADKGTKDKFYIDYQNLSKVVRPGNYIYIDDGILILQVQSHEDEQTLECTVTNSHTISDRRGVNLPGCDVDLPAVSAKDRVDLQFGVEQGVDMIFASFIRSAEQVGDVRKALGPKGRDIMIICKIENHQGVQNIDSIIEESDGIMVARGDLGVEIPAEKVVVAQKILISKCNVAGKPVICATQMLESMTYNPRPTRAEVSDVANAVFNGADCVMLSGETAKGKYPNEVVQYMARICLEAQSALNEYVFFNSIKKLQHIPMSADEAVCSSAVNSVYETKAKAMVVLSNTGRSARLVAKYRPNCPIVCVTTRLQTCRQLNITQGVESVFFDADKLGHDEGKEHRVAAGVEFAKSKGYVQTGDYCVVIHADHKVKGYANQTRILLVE
#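 Purified LmPK (0.1 nM) with 0.5 mM PEP and 0.1 mM ADP in imidazole buffer pH 7.2 with MgCl2/KCl, 1 h at room temperature. ATP formed was read by luciferase luminescence and normalized to no-enzyme and uninhibited controls.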
# TbPYK inhibitor – blocks Trypanosoma brucei pyruvate kinase. 410,000 compounds, 0.12% hits. Potency, µM (titrated, usually from 76.8 µM), inactives show at the top dose activity, negative = inhibition, hits mostly inhibitors. TbPYK enzyme, Kinase-Glo Plus ATP luminescence, 45 min. AID 624173. Q57TT1; also: potency is read from the fitted curve at half-maximal effect; % is scaled to controls: 0 for no effect and ±100 for the full control effect; nearly all actives have a fitted effect of over 50% in size
#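 T. brucei PYK with substrate was exposed to pin-transferred compounds across a concentration series, then started with 130 uM ADP (final). After 45 min at room temperature, Kinase-Glo Plus luminescence was read, normalized and curve-fitted.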
# Cycloheximide cs – counter-screen hit for Shiga toxin inhibitors, cycloheximide; cell reporter, cycloheximide protein synthesis inhibition counterscreen; 300,000 compounds, 12% hits; AID 2314; max response, %; in the data active = max response mostly above about 13%, no sharp cut-off; inactive = mostly below about 14%; also: read at 38.3 µM for the half of the compounds with a filed dose; 0% is about no effect
# Shiga inhibitor – Shiga toxin inhibition; inhibition, % at 38.7 µM; 290,000 compounds, 9.2% hits; AID 2315; Vero cells, Shiga toxin protein synthesis inhibition reporter; in the data active = inhibition mostly above about 28%, no sharp cut-off; inactive = mostly below about 43%; also: 0% is about no effect
# * hit, by the source's call; ? = inconclusive; . = not tested or not shown; + = active, no number; [ ] = dose if it differs, or a comment. This excerpt belongs to a sample that is enriched for hits. Unless noted, calls follow the shape of the dose curve; as a rule, active = well fitted curve in the direction sought with a large enough effect; inconclusive = small, poorly fitted or top-dose-only effect, or another doubt; inactive = no such curve, though single readings can be large; an effect the other way counts as inactive or inconclusive.
SMILES,RE007 growth inh,Giardia FBPA inh,LmPK inhibitor,TbPYK inhibitor,Cycloheximide cs,Shiga inhibitor
O=C(c1cc(-c2ccncc2)nc2ccccc12)N1CCN(c2ccccc2O)CC1,-2%,.,-9%,5%,-1,-7
O=C(Cc1ccccc1)Nc1ccc2c(c1)OC1(CCCC1)O2,25%,.,.,-1%,.,.
O=C(CSc1nnc2[nH]c(=O)cc(-c3ccccc3)n12)Nc1ccc(OC(F)(F)F)cc1,.,.,.,-5%,.,.
COc1ccc(C(=O)/C(Br)=C/C(=O)O)cc1,.,.,.,1%,.,.
O=C(O)c1cc(=O)c2ccc(Cl)cc2[nH]1,.,-3%,.,.,.,.
Cn1c(SCC(=O)Nc2ccc3c(c2)OCCO3)nnc1C(F)(F)F,10%,.,.,-5%,.,.
COc1ccccc1NC(=O)c1sc(-c2ccc(Cl)cc2)cc1N,.,.,.,-1%,.,.
CC(=O)N1SC(N)=NC1c1ccccc1 (centres undefined),13%,9%,-7%,3%,19,64*
CCN(CC)S(=O)(=O)c1cc(C(=O)NC2=NCCS2)ccc1Cl,-8%,-1%,9%,2%,1,-2
CC(=C/c1ccco1)/C=N/N1CCN(c2ccccc2)CC1,0%[3.69 µM],.,16µM*,.,46*,86*
CCOc1ccc(C(=O)c2nc3c(n2O)CCCC3)cc1,-5%,-8%,0%,0%,23*,30
Cc1cccc(-n2c(C)cc(C(=O)C(=O)Nc3ccccc3F)c2C)c1C,.,.,.,-6%,.,.
COC(=O)C(C)Oc1ccc2c(c1)O/C(=C\c1ccco1)C2=O (centres undefined),-9%,4%,-1%,7%,37*,71*
Cc1ccc(CNc2nc(Cl)c(C#N)s2)cc1,-10%,3%,-4%,-3%,28*,62*
Cc1ccc(CNc2cc(C)nc3nc(-c4cccc(C)c4)nn23)cc1,.,.,.,-2%,.,.
O=C1Nc2ccc(NS(=O)(=O)c3cccs3)c3cccc1c23,8%,8.9µM*,3%,6%,12,9
CC(C)(C)SCCNC(=O)/C=C/c1ccccc1,14%,0%,1%,3%,46*,104*
Cc1ccc(N(CC(=O)NCc2ccco2)C(=O)CCC(=O)Nc2ccccn2)c(C)c1,-14%,1%,10%,1%,17,34*
Cc1cc(C)nc(NC(=O)c2cccc(Br)c2)n1,10%,2%,-5%,0%,0,-5
CCC(=O)Nc1ccc2c(c1)OCCO2,6%,1%,1%,-3%,26,15
c1ccc(Oc2cc(-c3ccccc3)nc(-c3ccccc3)n2)cc1,-4%,0%,-1%,4%,-2,-6
Cn1cc(S(=O)(=O)NCc2ccc3c(c2)OCO3)c(C(F)(F)F)n1,9%,.,-6%,-3%,-1,-4
O=C(Nc1ccccc1O)c1cc2cc(Br)ccc2oc1=O,.,-4%,0%,6%,28*,114*
Cc1ccc(-c2cc(C(=O)N3CCOCC3)c3cc(C)ccc3n2)cc1,-9%,-5%,3%,3%,21*,27
Cc1ccc2cc(NC(=O)c3cccc(F)c3)ccc2n1,-16%,-21%,-23%,-1%,39*,75*
SMILES,RE007 growth inh,Giardia FBPA inh,LmPK inhibitor,TbPYK inhibitor,Cycloheximide cs,Shiga inhibitor
Cc1ccc(Nc2ncnc3c2cnn3C)cc1,2%,-14%,-2%,-7%,27*,61*
COc1ccccc1/C=C1\SC(=S)N(CCC(=O)Nc2cccc(O)c2)C1=O,-8%,1%,-2%,5%,17*,27*
O=C(COc1ccc(Br)cc1Cl)NC(=S)Nc1ccccn1,14%,?,3%,7%,76*,115*
Cn1nc(C(=O)Nc2ccc3c(c2)OCO3)c2ccccc2c1=O,14%,1%,3%,1%,5,1
Cc1nc2cc(N=NC3=C(O)CCCC3=O)ccc2s1,-18%,-4%,-25%,-6%,61*,89*
CC(C)(C)NC(=O)CSc1ncnc2c1cnn2-c1ccccc1,-18%,-3%,-4%,9%,30*,32
CSc1cccc(NC(=O)CSc2ncccc2C(=O)Oc2cccc([N+](=O)[O-])c2)c1,-9%,2%,1%,-7%,17*,-1
